Bioassay records (PubChem BioAssay)
Most compounds without a hit are left out; they make up all but 0.37% or so of the library.
Rab2 wt GTP: changes GTP binding to wildtype dog Rab2A, up or down; P61105; GST-Rab2 wt beads, Bodipy-GTP binding, flow cytometry; 190,000 compounds, 0.19% hits; AID 760; GTP binding activity, % at 10 µM;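 active = GTP binding activity at least 20 points away from 100%, either lowered or raised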;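 note: 0% = beads with excess unlabeled GTP and 100% = no-compound control corrected for plate trend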
HRas wt GTP: modulators of GTP binding to human HRas wildtype. 190,000 compounds, 0.14% hits. P01112. GTP binding activity, % at 10 µM. GST-Ras wt beads, Bodipy-FL-GTP binding, flow cytometry; actives lie on both sides;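 active = GTP binding activity at least 20% away from the 100% baseline, either lowered as inhibitor or raised as activator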;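 note: 0% = unlabeled GTP competition control and 100% = no-compound control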
Target sequence (P01112 whole entry, looked up): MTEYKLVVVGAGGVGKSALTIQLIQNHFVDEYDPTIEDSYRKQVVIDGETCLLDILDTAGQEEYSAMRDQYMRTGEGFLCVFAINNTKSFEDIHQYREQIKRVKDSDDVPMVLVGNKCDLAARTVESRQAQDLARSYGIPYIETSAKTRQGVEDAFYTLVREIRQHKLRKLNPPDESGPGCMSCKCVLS
Rac1 mut GTP: human Rac1 activated mutant GTP binding change. P63000. GST-Rac1 activated beads, fluorescent GTP binding, flow cytometry; actives lie on both sides; 100% means binding = to untreated wells. percent activity (GTP binding), % at 10 µM. 190,000 compounds, 0.11% hits. AID 764;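 active = GTP binding at least 20 percentage points away from the 100% baseline, in either direction, so actives lie on both sides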
Cdc42 wt: modulators (inhibitors or activators) of GTP binding to human Cdc42 wildtype | GST-Cdc42 beads, Bodipy-GTP binding, flow cytometry; actives lie on both sides | percent activity (GTP binding), % at 10 µM | 190,000 compounds, 0.2% hits | AID 761;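 active = percent activity GTP binding at least 20 points away from the 100% baseline, either down as inhibitor or up as activator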;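 note: median bead fluorescence of bound Bodipy-FL-GTP at 100 nM; 0% = excess unlabeled GTP control and 100% = no compound control; below 100% means less GTP binding so inhibitor and above means activator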
Target sequence (P60953 whole entry, looked up): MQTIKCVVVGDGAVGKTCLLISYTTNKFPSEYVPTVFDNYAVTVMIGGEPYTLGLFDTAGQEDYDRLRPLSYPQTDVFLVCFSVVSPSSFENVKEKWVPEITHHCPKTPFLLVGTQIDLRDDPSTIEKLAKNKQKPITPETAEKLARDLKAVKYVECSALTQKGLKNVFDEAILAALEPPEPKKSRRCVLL
Rac1 wt modul: human Rac1 wildtype GTP binding, inhibitors and activators | GST-Rac1 beads, fluorescent GTP binding, flow cytometry; actives lie on both sides; 0 = cold GTP competed, 100 = untreated | GTP binding activity (% of control), % at 10 µM | 190,000 compounds, 0.27% hits | AID 757;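 active = GTP binding activity at least 20 points away from the 100% control level, either lower or higher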
Rab7 wt modul: alters GTP binding to wildtype dog Rab7. GST-Rab7 beads, fluorescent GTP binding, flow cytometry; actives lie on both sides; untreated = 100%, excess cold GTP = 0%. GTP binding activity (percent of control), % at 10 µM. 190,000 compounds, 0.055% hits. AID 758;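 active = fluorescent GTP binding to Rab7 beads changed by at least 20 points from the 100% baseline, either direction, mostly lower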;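 note: median green fluorescence of bound Bodipy-FL-GTP per Rab7 bead population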
* = called active by the depositor; [ ] = another dose, or the depositor's remark.

SMILES | Rab2 wt GTP | HRas wt GTP | Rac1 mut GTP | Cdc42 wt | Rac1 wt modul | Rab7 wt modul
O=S(=O)(Nc1cccc(-c2cn3cccnc3n2)c1)c1ccccc1 | 74* | 75* | 85 | 86 | 70* | 87
C=CCN(CC=C)CC(O)CN(c1cc([N+](=O)[O-])ccc1OC)S(=O)(=O)c1ccccc1 (configuration not stated) | 102 | 101 | 101 | 102 | 106 | 100
COc1ccccc1OCCn1cc(C(=O)O)c2ccccc21 | 114 | 111 | 120*[activator] | 114 | 120*[activator] | 109
Cc1ccccc1-c1nnc(-c2ccc(Cl)cc2)o1 | 98 | 98 | 97 | 101 | 99 | 97
Cc1ccc(-c2ccc(/C=C3\SC(N4CCOCC4)=NC3=O)o2)cc1 | 88 | 85 | 90 | 87 | 76* | 90
CCOC(=O)Oc1ccc2oc(C)c(C(=O)OCCOC)c2c1 | 99 | 99 | 97 | 98 | 100 | 99
O=C(CCCN1C(=O)/C(=C/c2ccccc2Cl)SC1=S)NNC(=O)c1ccccc1Cl | 100 | 98 | 100 | 97 | 101 | 101
COCc1cc(C)nc(OCC(=O)N/N=C/c2ccc(-c3cc([N+](=O)[O-])ccc3Cl)o2)c1C#N | 96 | 95 | 92 | 93 | 95 | 108
Cc1ccc(Cc2cnc(NC(=O)/C(C#N)=C/c3ccc(-c4ccc([N+](=O)[O-])cc4)o3)s2)cc1 | 83 | 82 | 83 | 82 | 84 | 79*
COc1ccc(C(=O)NC(=S)N2CC(C)OC(C)C2)cc1 (configuration not stated) | 98 | 91 | 98 | 154*[activator] | 137*[activator] | 93
Cc1cccc(Cc2c(C)nc3nc(SCC(=O)O)nn3c2C)c1 | 74* | 78* | 68* | 66* | 72* | 89
CCCCCC(=O)NNC(=O)c1ccc(F)cc1 | 95 | 97 | 103 | 103 | 107 | 94
c1ccc2oc(-c3csc(N4CCOCC4)n3)cc2c1 | 94 | 95 | 97 | 92 | 96 | 97
COc1cc(/C=C/c2ccc3cccc([N+](=O)[O-])c3n2)ccc1OCC(=O)O | 69* | 72* | 85 | 70* | 80 | 95
COCCNc1nc2c(c(=O)n(Cc3ccc(OC)cc3)c(=O)n2C)n1C | 95 | 92 | 95 | 94 | 94 | 93
COc1ccc(-n2c(=S)[nH]c3c(oc4ccccc43)c2=O)cc1 | 94 | 99 | 98 | 96 | 111 | 98
CCOc1ccc(CCNc2ccc3nnc(-c4ccccc4)n3n2)cc1OCC | 76* | 74* | 89 | 79* | 76* | 88
COc1cccc(NC(=O)CSc2nc3c([nH]c4ccccc43)c(=O)n2C)c1 | 116 | 112 | 99 | 113 | 123*[activator] | 115
CNC(=O)C(C)NS(=O)(=O)c1ccc(F)cc1 (configuration not stated) | 36* | 40* | 36* | 37* | 34* | 27*
CNc1ncc(C(=O)c2ccc(Br)cc2)s1 | 99 | 101 | 106 | 106 | 121*[activator] | 100
Cc1c(NC(=O)CCN2C(=O)c3ccccc3C2=O)c(=O)n(-c2ccccc2)n1C | 88 | 86 | 84 | 81 | 78* | 95
O=C(Nc1c(F)cccc1F)c1cnc(N2CCN(c3ccccn3)CC2)c2ccccc12 | 97 | 101 | 106 | 103 | 131*[activator] | 101
CC(C)Cn1c(N)c(S(=O)(=O)c2cccs2)c2nc3ccccc3nc21 | 100 | 100 | 99 | 101 | 100 | 99
CS(=O)(=O)N1CCC(C(=O)N2CCN(C(c3ccccc3)c3ccccc3)CC2)CC1 | 100 | 101 | 96 | 98 | 100 | 104
Cc1ccc2cc(COC(=O)C3CCCO3)c(=O)[nH]c2c1 (configuration not stated) | 102 | 105 | 99 | 104 | 101 | 104
O=C(N/N=C/c1c(O)n(-c2ccccc2Cl)c(=O)c2ccccc12)c1cccnc1 | 93 | 93 | 94 | 91 | 94 | 94
COc1cc(/C=N/Nc2nncn2/N=C/c2ccc(O)c(OC)c2)ccc1O | 79* | 76* | 86 | 77* | 75* | 91
O=C(Cn1cnc2cc([N+](=O)[O-])ccc2c1=O)NCc1ccc(Cl)cc1 | 80 | 84 | 86 | 77* | 74* | 91
Fc1ccc(-c2c[nH]c(=S)n2Cc2ccccc2)cc1 | 95 | 94 | 94 | 97 | 96 | 94
